PubChem BioAssay AID1159580 (chemical genetic matrix, 2015)
Hit rate of the full screen: of about 5,500 compounds, about 2,000 (36%) were called active. About 18% were inconclusive and are not listed. Rule as the data show it: active = normalized growth mostly below about 0.91 (no sharp cut-off); inconclusive = no clear call, values can overlap the other calls; inactive = mostly above about 0.92. Some of the results follow.

Assay: chemical genetic growth profiling, strain panel (AID 1159580);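 also: tested at 20 µM; growth read once vehicle control cultures reached saturation at 30 °C; 1 = growth at the plate median or of vehicle wells; lower values mean less growth of the strain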
Conditions: growth OD

Measured: normalized growth

COc1ccc2cc1Oc1ccc(cc1)C[C@H]1c3cc(c(OC)cc3CCN1C)Oc1c(OC)c(OC)cc3c1[C@H](C2)N(C)CC3
inactive: S. cerevisiae deletion strains, locus YKL009W, strain mrt4, active compounds read low 1.02 | S. cerevisiae deletion strains, locus YKL068W, active compounds read low 1.01 | S. cerevisiae deletion strains, locus YKL085W, strain MDH1 (second series), active compounds read low 1.01 | S. cerevisiae deletion strains, locus YKL085W, strain MDH1, active compounds read low 1.01 | S. cerevisiae deletion strains, locus YKL160W, strain elf1, active compounds read low 0.99 | S. cerevisiae deletion strains, locus YKL190W, strain CNB1, active compounds read low 1.01 | S. cerevisiae deletion strains, locus YKR001C, strain vps1, active compounds read low 0.973 | S. cerevisiae deletion strains, locus YKR026C, strain gcn3, active compounds read low 1 | S. cerevisiae deletion strains, locus YKR091W, strain srl3, active compounds read low 1 | S. cerevisiae deletion strains, locus YLL001W, strain dnm1, active compounds read low 0.986 | S. cerevisiae deletion strains, locus YLL026W, active compounds read low 1 | S. cerevisiae deletion strains, locus YLL041C, strain sdh2, active compounds read low 1 | S. cerevisiae deletion strains, locus YLR027C, strain aat2, active compounds read low 1.01 | S. cerevisiae deletion strains, locus YLR039C, strain RIC1, active compounds read low 0.94 | S. cerevisiae deletion strains, locus YLR058C, strain SHM2, active compounds read low 1.01 | S. cerevisiae deletion strains, locus YLR102C, strain apc9, active compounds read low 1.01 | S. cerevisiae deletion strains, locus YLR113W, strain HOG1, active compounds read low 1.07 | S. cerevisiae deletion strains, locus YLR221C, strain rsa3, active compounds read low 1.01 | S. cerevisiae deletion strains, locus YLR258W, strain gsy2, active compounds read low 1.01 | S. cerevisiae deletion strains, locus YLR262C, strain YPT6 (second series), active compounds read low 0.975 | S. cerevisiae deletion strains, locus YLR262C, strain YPT6, active compounds read low 0.993 | S. cerevisiae deletion strains, locus YLR268W, strain sec22, active compounds read low 1.01 | S. cerevisiae deletion strains, locus YLR320W, strain mms22, active compounds read low 0.987 | S. cerevisiae deletion strains, locus YLR330W, strain CHS5, active compounds read low 1.02 | S. cerevisiae deletion strains, locus YLR342W, strain FKS1 (second series), active compounds read low 0.885 | S. cerevisiae deletion strains, locus YLR342W, strain FKS1, active compounds read low 1.01 | S. cerevisiae deletion strains, locus YLR357W, strain rsc2, active compounds read low 0.977 | S. cerevisiae deletion strains, locus YLR370C, strain arc18, active compounds read low 0.914 | S. cerevisiae deletion strains, locus YLR371W, strain rom2, active compounds read low 1.01 | S. cerevisiae deletion strains, locus YLR384C, strain iki3, active compounds read low 1.01 | S. cerevisiae deletion strains, locus YLR418C, strain cdc73, active compounds read low 0.96 | S. cerevisiae deletion strains, locus YML016C, strain PPZ1, active compounds read low 1 | S. cerevisiae deletion strains, locus YML032C, strain rad52, active compounds read low 1.01 | S. cerevisiae deletion strains, locus YML120C, strain ndi1, active compounds read low 1.02 | S. cerevisiae deletion strains, locus YML124C, strain tub3, active compounds read low 1.02 | S. cerevisiae deletion strains, locus YMR058W, strain fet3, active compounds read low 1 | S. cerevisiae deletion strains, locus YMR078C, strain ctf18, active compounds read low 1.02 | S. cerevisiae deletion strains, locus YMR125W, strain sto1, active compounds read low 0.992 | S. cerevisiae deletion strains, locus YMR129W, active compounds read low 1.02 | S. cerevisiae deletion strains, locus YMR205C, strain PFK2, active compounds read low 0.963 | S. cerevisiae deletion strains, locus YMR223W, strain ubp8, active compounds read low 0.986 | S. cerevisiae deletion strains, locus YMR231W, strain pep5, active compounds read low 1.01 | S. cerevisiae deletion strains, locus YMR263W, strain SAP30, active compounds read low 1 | S. cerevisiae deletion strains, locus YMR307W, strain GAS1, active compounds read low 0.966 | S. cerevisiae deletion strains, locus YNL067W, strain RPL9B, active compounds read low 1.01 | S. cerevisiae deletion strains, locus YNL071W, strain lat1, active compounds read low 0.998 | S. cerevisiae deletion strains, locus YNL128W, strain TEP1, active compounds read low 1.01 | S. cerevisiae deletion strains, locus YNL153C, strain GIM3, active compounds read low 0.995 | S. cerevisiae deletion strains, locus YNL183C, strain NPR1, active compounds read low 0.999 | S. cerevisiae deletion strains, locus YNL209W, strain ssb2, active compounds read low 0.995 | S. cerevisiae deletion strains, locus YNL233W, strain BNI4, active compounds read low 0.995 | S. cerevisiae deletion strains, locus YNL248C, strain rpa49, active compounds read low 1.01 | S. cerevisiae deletion strains, locus YNL250W, strain rad50, active compounds read low 1.02 | S. cerevisiae deletion strains, locus YNL271C, strain bni1, active compounds read low 1.01 | S. cerevisiae deletion strains, locus YNL298W, strain CLA4, active compounds read low 1.01 | S. cerevisiae deletion strains, locus YNL322C, strain KRE1 (second series), active compounds read low 1.01 | S. cerevisiae deletion strains, locus YNL322C, strain KRE1, active compounds read low 1.02 | S. cerevisiae deletion strains, locus YNR049C, strain mso1, active compounds read low 0.991 | S. cerevisiae deletion strains, locus YNR052C, strain pop2, active compounds read low 0.968 | S. cerevisiae deletion strains, locus YOL006C, strain TOP1, active compounds read low 0.632 | S. cerevisiae deletion strains, locus YOL012C, strain htz1 0.904 | S. cerevisiae deletion strains, locus YOL147C, strain pex11, active compounds read low 1.01 | S. cerevisiae deletion strains, locus YOR001W, strain rrp6, active compounds read low 1 | S. cerevisiae deletion strains, locus YOR061W, strain CKA2, active compounds read low 0.993 | S. cerevisiae deletion strains, locus YOR069W, strain VPS5, active compounds read low 1.01 | S. cerevisiae deletion strains, locus YOR070C, strain gyp1, active compounds read low 1 | S. cerevisiae deletion strains, locus YOR080W, strain dia2, active compounds read low 0.995 | S. cerevisiae deletion strains, locus YOR083W, strain WHI5, active compounds read low 0.968 | S. cerevisiae deletion strains, locus YOR106W, strain vam3, active compounds read low 0.961 | S. cerevisiae deletion strains, locus YOR136W, strain idh2, active compounds read low 0.999 | S. cerevisiae deletion strains, locus YOR144C, strain elg1, active compounds read low 1.01 | S. cerevisiae deletion strains, locus YOR184W, strain ser1, active compounds read low 1.02 | S. cerevisiae deletion strains, locus YOR231W, strain MKK1, active compounds read low 0.974 | S. cerevisiae deletion strains, locus YOR265W, strain rbl2, active compounds read low 0.984 | S. cerevisiae deletion strains, locus YOR290C, strain snf2, active compounds read low 0.937 | S. cerevisiae deletion strains, locus YOR316C, strain cot1, active compounds read low 1.01 | S. cerevisiae deletion strains, locus YPL051W, strain arl3, active compounds read low 0.982 | S. cerevisiae deletion strains, locus YPL055C, strain LGE1, active compounds read low 0.975 | S. cerevisiae deletion strains, locus YPL078C, strain atp4, active compounds read low 0.974 | S. cerevisiae deletion strains, locus YPL106C, strain sse1, active compounds read low 0.984 | S. cerevisiae deletion strains, locus YPL240C, strain hsp82, active compounds read low 1.01 | S. cerevisiae deletion strains, locus YPL241C, strain CIN2, active compounds read low 1 | S. cerevisiae deletion strains, locus YPL256C, strain CLN2, active compounds read low 1.02 | S. cerevisiae deletion strains, locus YPR119W, strain clb2, active compounds read low 1.01 | S. cerevisiae deletion strains, locus YPR141C, strain kar3, active compounds read low 1.02 | S. cerevisiae deletion strains, locus YPR163C, strain tif3, active compounds read low 0.987 | S. cerevisiae deletion strains, locus YPR167C, strain met16, active compounds read low 1.01 | S. cerevisiae deletion strains, strain wtn01, active compounds read low 1 | S. cerevisiae strains, strain wild type, active compounds read low 0.981
active: S. cerevisiae deletion strains, locus YNL307C, strain MCK1, active compounds read low 0.902 | S. cerevisiae deletion strains, locus YOR270C, strain vph1, active compounds read low 0.723
